Assay outcomes from PubChem.
Hits are enriched below; roughly 8.8% of the tested compounds scored in any of these assays.
IL1B secr inh = qHTS for Inhibitors of Inflammasome Signaling: IL-1-beta AlphaLISA Primary Screen. THP-1 LPS/ATP IL-1B secretion, AlphaLISA, 16 h; stronger effect = lower value. activity change, % at 57.5 µM. 360,000 compounds, 4.7% hits. AID 743279, 2014; in the data active = activity change below about -50%; inconclusive = mostly about -30% to -49%
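THP-1 cells pretreated 1 hr with compounds (up to 57.5 uM final), then stimulated with LPS (250 ng/mL final) plus ATP (1.25 mM final); secreted IL-1B measured by AlphaLISA after 16 hr, decreased signal indicating inhibition.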
KB-V1 MDR tox = qHTS assay for MDR1-selective chemotherapeutics: Primary screen using the drug-selected MDR subline cells KB-V1; Potency, µM (doses to about 46.1 µM), hits mostly cytotoxic; 400,000 compounds, 3.4% hits; AID 1347076, 2019; KB-V1 MDR cells viability, CellTiter-Glo, 72 h; also: nearly all actives have a fitted effect of over 60% in size
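Potencies derive from concentration-effect curves fitted to normalized luminescence (CellTiter-Glo) of KB-V1 cells treated for 72 h at 37 degrees C in phenol-red-free DMEM containing 10% FBS.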
HT1080 IDH1KD tx = qHTS for induction of synthetic lethality in tumor cells producing 2HG: qHTS for the HT-1080-IDH1KD cell line; HT-1080 IDH1 knockdown viability, ATP luminescence, 48 h; Potency, µM (highest dose often 46.1 µM), most hits filed as cytotoxic; 360,000 compounds, 2% hits
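Luminescent ATP read-out (CellTiter-Glo, 10 min at room temperature) after 48 h compound exposure at 37 °C gave viability of IDH1-knockdown HT-1080 cells. Activity was normalised to DMSO and cell-free wells, then fitted as concentration-response curves.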
HT1080-NT tox = qHTS for induction of synthetic lethality in tumor cells producing 2HG: qHTS for the HT-1080-NT fibrosarcoma cell line; HT-1080-NT fibrosarcoma viability, CellTiter-Glo ATP luminescence, 48 h; Potency, µM (series often up to 46.1 µM), most hits filed as cytotoxic; 360,000 compounds, 1.6% hits; AID 686970, 2013;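 also: NT is the 2HG producing partner of a matched IDH1 knockdown line; nearly all actives have a fitted effect of over 55% in size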
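Compounds were tested in concentration-response format on HT-1080-NT cells for 48 hours at 37 degrees C. Cell viability came from CellTiter-Glo luminescence; curves were classified by r2, response magnitude and activity.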
KB-3-1 cytotox = qHTS assay for MDR1-selective chemotherapeutics: Primary screen using the parental adenocarcinoma cell KB-3-1 | KB-3-1 viability, CellTiter-Glo ATP luminescence, 72 h | Potency, µM (titrated, usually from 46.1 µM), most hits filed as cytotoxic | 400,000 compounds, 1.4% hits | AID 1347075, 2019; also: nearly all actives have a fitted effect of over 60% in size
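Parental KB-3-1 viability, qHTS format: 72 h compound exposure, 37 °C; CellTiter-Glo; media-only wells and DMSO plates as controls; concentration-effect fits on corrected data.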
A number is an active result. Unless noted, calls follow the shape of the dose curve; as a rule, active = well fitted curve in the direction sought with a large enough effect; inconclusive = small, poorly fitted or top-dose-only effect, or another doubt; inactive = no such curve, though single readings can be large; an effect the other way counts as inactive or inconclusive.

O=C(Nc1ccc2oc(-c3ccccc3)nc2c1)c1ccc2c(c1)OCCO2 was read as IL1B secr inh inactive, KB-V1 MDR tox 8.2µM, HT1080 IDH1KD tx inconclusive, HT1080-NT tox inconclusive and KB-3-1 cytotox inconclusive.
Screening O=C1C=CC(=O)N1Cc1ccccc1 returned IL1B secr inh -73, KB-V1 MDR tox inactive, HT1080 IDH1KD tx 18µM, HT1080-NT tox 2.6µM and KB-3-1 cytotox inconclusive.
`C=CCNc1nc(Cl)nc(NCc2ccco2)n1` gave IL1B secr inh inactive, KB-V1 MDR tox inactive, HT1080 IDH1KD tx inactive, HT1080-NT tox inactive and KB-3-1 cytotox inactive.
For O=C(NCCC1=CCCCC1)C1CCCN(S(=O)(=O)c2ccccc2)C1 (stereo not given) the results were IL1B secr inh inactive, KB-V1 MDR tox 9.2µM, HT1080 IDH1KD tx inactive, HT1080-NT tox inactive and KB-3-1 cytotox inactive.
O=C(O)c1ccc(NC2=Nc3cccc4cccc2c34)cc1 was read as IL1B secr inh inactive, KB-V1 MDR tox 15µM, HT1080 IDH1KD tx inactive, HT1080-NT tox inactive and KB-3-1 cytotox inconclusive.
Screening CCN(CC)c1ncnc2c1ncn2[C@H]1CN(Cc2ccc(-c3ccccc3)cc2)C[C@@H](CO)O1 returned IL1B secr inh -53.7, KB-V1 MDR tox inactive, HT1080 IDH1KD tx inconclusive, HT1080-NT tox inconclusive and KB-3-1 cytotox inconclusive.
Screening COc1ccccc1-n1c(=O)oc2ccc(Cl)cc2c1=O returned IL1B secr inh inactive, KB-V1 MDR tox inconclusive, HT1080 IDH1KD tx 2.91µM, HT1080-NT tox 2.91µM and KB-3-1 cytotox inconclusive.
Screening Cc1ccc(NC(=O)Cn2nc(C(=O)O)c3ccccc3c2=O)cc1S(=O)(=O)N1CCCCCC1 returned IL1B secr inh inactive, KB-V1 MDR tox inactive, HT1080 IDH1KD tx inactive, HT1080-NT tox inactive and KB-3-1 cytotox inactive.
CCOC(=O)c1nnn(-c2nc(N3CCCC3)nc(N3CCCC3)n2)c1-c1ccccc1 was read as IL1B secr inh inactive, KB-V1 MDR tox inactive, HT1080 IDH1KD tx inactive, HT1080-NT tox inactive and KB-3-1 cytotox inconclusive.
`CCOC(=O)C1=C(COC(=O)/C=C/c2ccc(OC)cc2OC)NC(=O)NC1C` (stereo not given) gave IL1B secr inh inconclusive, KB-V1 MDR tox 6.5µM, HT1080 IDH1KD tx inactive, HT1080-NT tox inactive and KB-3-1 cytotox inactive.
Screening COc1cccc(NC(=O)CN(C)C(=O)CSc2ncnc3sc(C)c(C)c23)c1 returned IL1B secr inh inactive, KB-V1 MDR tox inconclusive, HT1080 IDH1KD tx inactive, HT1080-NT tox inactive and KB-3-1 cytotox inactive.
`Cc1ccccc1OCCNc1cc(N2CC(C)NC(C)C2)ccc1[N+](=O)[O-]` (stereo not given) gave IL1B secr inh inconclusive, KB-V1 MDR tox 21µM, HT1080 IDH1KD tx inconclusive, HT1080-NT tox inconclusive and KB-3-1 cytotox inconclusive.
For Cc1csc2nc(O)c(C(=O)NCCC3=CCCCC3)c(=O)n12 the results were IL1B secr inh inactive, KB-V1 MDR tox 9.2µM, HT1080 IDH1KD tx inactive, HT1080-NT tox inactive and KB-3-1 cytotox inactive.
COc1ccc(/C=C/C(=O)Oc2cc(O)cc(O)c2)cc1 was read as IL1B secr inh inactive, KB-V1 MDR tox inactive, HT1080 IDH1KD tx inactive, HT1080-NT tox inactive and KB-3-1 cytotox inactive.
For O=C(O)C1OCC2(CO1)COC(C(=O)O)OC2 (stereo not given) the results were IL1B secr inh inactive, KB-V1 MDR tox inactive, HT1080 IDH1KD tx inactive, HT1080-NT tox inactive and KB-3-1 cytotox inactive.
CCOC(=O)C(C)Oc1cccc2c(=O)n(CC(=O)NCCc3ccccc3)ccc12 (stereo not given) was read as IL1B secr inh -53, KB-V1 MDR tox inactive, HT1080 IDH1KD tx inactive, HT1080-NT tox inactive and KB-3-1 cytotox inactive.
CCOC(=O)c1c(C)[nH]c(C)c1C(=O)COC(=O)c1ccc(Cl)c(S(=O)(=O)NCc2ccccc2)c1 was read as IL1B secr inh inactive, KB-V1 MDR tox inactive, HT1080 IDH1KD tx 23.1µM, HT1080-NT tox 18.4µM and KB-3-1 cytotox inconclusive.
